Residue numbers refer to the chain shown, from its start. In all, about 16,000 sequences were measured (“ka relative to ugcaugu”: median about 0.0091, highest 2% from about 0.032 on). The sample holds the highest values, similar sequences and a random draw of the others, so the mix is not that of the screen.
T1: RBFOX1 RRM (Homo sapiens, UniProt Q9NWB1 109-208)
T1 sequence: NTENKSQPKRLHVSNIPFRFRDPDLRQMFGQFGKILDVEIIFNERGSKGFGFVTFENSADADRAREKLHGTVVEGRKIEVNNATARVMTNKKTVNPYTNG

B1: GACAUGU (DNA:RNA)
RNA: GGGAGACCGGAAUUCAGAUUGUCCGACAUGUUUAAAUCCCGUCGUAGCCACCA
DNA 1: CAATCTGAATTCCGGTCTCCC
DNA 2: TGGTGGCTACGACGGGATT
B2: GACACAU (DNA:RNA)
RNA: B1 RNA with U29C, G30A
DNA 1: CAATCTGAATTCCGGTCTCCC
DNA 2: TGGTGGCTACGACGGGATT
B3: GAACACU (DNA:RNA)
RNA: B1 RNA with C27A, A28C, U29A, G30C
DNA 1: CAATCTGAATTCCGGTCTCCC
DNA 2: TGGTGGCTACGACGGGATT
B4: AGUUCUC (DNA:RNA)
RNA: GGGAGACCGGAAUUCAGAUUGUCCAGUUCUCUUAAAUCCCGUCGUAGCCACCA
DNA 1: CAATCTGAATTCCGGTCTCCC
DNA 2: TGGTGGCTACGACGGGATT
B5: CUCUCGG (DNA:RNA)
RNA: B4 RNA with A25C, G26U, U27C, U30G, C31G
DNA 1: CAATCTGAATTCCGGTCTCCC
DNA 2: TGGTGGCTACGACGGGATT
B6: GAGGGCA (DNA:RNA)
RNA: B1 RNA with C27G, A28G, U29G, G30C, U31A
DNA 1: CAATCTGAATTCCGGTCTCCC
DNA 2: TGGTGGCTACGACGGGATT
B7: ACCACGG (DNA:RNA)
RNA: B1 RNA with G25A, A26C, U29C, U31G
DNA 1: CAATCTGAATTCCGGTCTCCC
DNA 2: TGGTGGCTACGACGGGATT
B8: UGCACGA (DNA:RNA)
RNA: B1 RNA with G25U, A26G, U29C, U31A
DNA 1: CAATCTGAATTCCGGTCTCCC
DNA 2: TGGTGGCTACGACGGGATT
B9: UGCACCA (DNA:RNA)
RNA: B4 RNA with A25U, U27C, U28A, U30C, C31A
DNA 1: CAATCTGAATTCCGGTCTCCC
DNA 2: TGGTGGCTACGACGGGATT
B10: UGCCCGG (DNA:RNA)
RNA: B4 RNA with A25U, U27C, U28C, U30G, C31G
DNA 1: CAATCTGAATTCCGGTCTCCC
DNA 2: TGGTGGCTACGACGGGATT
B11: UGUCUGC (DNA:RNA)
RNA: B4 RNA with A25U, U28C, C29U, U30G
DNA 1: CAATCTGAATTCCGGTCTCCC
DNA 2: TGGTGGCTACGACGGGATT
B12: UGCACAA (DNA:RNA)
RNA: B4 RNA with A25U, U27C, U28A, U30A, C31A
DNA 1: CAATCTGAATTCCGGTCTCCC
DNA 2: TGGTGGCTACGACGGGATT
B13: ACGCUGC (DNA:RNA)
RNA: B4 RNA with G26C, U27G, U28C, C29U, U30G
DNA 1: CAATCTGAATTCCGGTCTCCC
DNA 2: TGGTGGCTACGACGGGATT
B14: UGCACGC (DNA:RNA)
RNA: B4 RNA with A25U, U27C, U28A, U30G
DNA 1: CAATCTGAATTCCGGTCTCCC
DNA 2: TGGTGGCTACGACGGGATT
B15: UGCACGG (DNA:RNA)
RNA: B1 RNA with G25U, A26G, U29C, U31G
DNA 1: CAATCTGAATTCCGGTCTCCC
DNA 2: TGGTGGCTACGACGGGATT

biological target: T1, RBFOX1 RRM; assay: EMSA; HiTS-Eq, 1 nM pool, 10 min; buffer printed only for the single-RNA assays: 10 mM Tris pH 7.5, 150 mM NaCl, 3.4 mM EDTA, 0.001% NP-40, 30 C; conditions: tags: His6 N-terminal (pET28a); label: 5' 32P
Outline: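 Purified wild-type or mutant RbFox RRM at increasing concentrations was equilibrated with 1 nM of 5′-radiolabelled RNA carrying 7 randomized nucleotides for 10 min in 50 µL. Unbound RNA was separated by 8% native PAGE and sequenced. Relative association constants came from read-count changes of each RNA species compared with the control reaction, normalised to the cognate motif.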

Binder	binding signal
B1	0.0153 KA relative to UGCAUGU
B2	0.000474 KA relative to UGCAUGU
B3	0.00588 KA relative to UGCAUGU
B4	0.0138 KA relative to UGCAUGU
B5	0.0101 KA relative to UGCAUGU
B6	0.0138 KA relative to UGCAUGU
B7	0.0054 KA relative to UGCAUGU
B8	0.0767 KA relative to UGCAUGU
B9	0.00925 KA relative to UGCAUGU
B10	0.0184 KA relative to UGCAUGU
B11	0.0316 KA relative to UGCAUGU
B12	0.00911 KA relative to UGCAUGU
B13	0.0121 KA relative to UGCAUGU
B14	0.252 KA relative to UGCAUGU
B15	0.077 KA relative to UGCAUGU
